The campaign covered roughly 59,000 compounds. About 6,500 (11%) were called active. About 15% were inconclusive and are not listed. No stated cut-off is given here; in the data, active means max dye-equivalent concentration above about 10 nM; inconclusive means mostly about 1.1 nM to 9.6 nM; inactive means weaker than that. The sample as a whole holds a higher share of actives than the screen did. Peptide text beside a SMILES is read from it.
Test: qHTS Assay for Spectroscopic Profiling in A350 Spectral Region
Conditions: Compound autofluorescence, 340/450 nm, Alexa 350 dye-equivalents; stronger effect = higher value

Max dye-equivalent concentration, active:
COc1ccc(S(=O)(=O)N(CCCN2CCCC2=O)Cc2cc3c(C)ccc(C)c3[nH]c2=O)cc1 13 nM, CCc1cc(=O)oc2cc(C)cc(OC(C)C(=O)O)c12 (stereo unspecified) 110 nM, O=C1CCCC2=C1C(c1cccs1)n1nc(SCc3ccccc3)nc1N2 (stereo unspecified) 110 nM, CN1C(=O)c2ccc(NC(=O)C3CCCCC3)cc2C1=O 320 nM, Cc1noc(C)c1C(=O)OCC(=O)/C=C1\N(C)c2ccccc2C1(C)C 210 nM, Cc1cc(C)c2c(n1)nn1c(-n3ccnc3)cc(C)nc21 260 nM, O=C(Nc1ccc(-c2nnc(-c3ccccc3)o2)cc1)c1ccc(Br)o1 68 nM, CCCCc1cc(=O)oc2cc(C)cc(OCc3nn[nH]n3)c12 77 nM, CCc1nnc(NC(=O)C2CCCN2S(=O)(=O)c2ccccc2)s1 (stereo unspecified) 16 nM, O=C1CCC(C(=O)Nc2ccc(OC(F)F)cc2)N1 (stereo unspecified) 22 nM, Cc1cnc(CNc2cc(-c3c(C)noc3C)ncn2)cn1 22 nM, CCC(c1nnnn1Cc1ccco1)N(Cc1cc2cc(OC)ccc2[nH]c1=O)C1CCCCC1 (stereo unspecified) 21 nM, CC1CCc2c(sc3c2C2=NS(=O)(=O)CCN2C=N3)C1 (stereo unspecified) 29 nM, CCOC(=O)N1CCN(C(=O)c2ccc3nc4cc(Cl)ccc4c(=O)n3c2)CC1 1300 nM, CCOC(=O)N1CCC(NC(=O)CCc2cn(C)c3ccccc23)CC1 470 nM, CSc1ccc(-c2c(C#N)c(N)nc3c2c(C)nn3-c2ccccc2)cc1 360 nM, COCCn1c(=O)c(-c2cccs2)nc2cncnc21 89 nM, Cc1ccnc(N2CCN(C(=O)CSc3nc4ccccc4nc3N3CCCCC3)CC2)c1 28 nM, O=C(NCc1ccco1)c1cnn2c(C(F)(F)F)cc(-c3ccco3)nc12 300 nM

Max dye-equivalent concentration, inactive:
Cc1ccc(CN2C(=O)CCC2C(=O)NCCCN2CCCCC2C)cc1 (stereo unspecified), O=C(CC(NS(=O)(=O)c1ccc(Cl)cc1)c1ccco1)NC1CCCC1 (stereo unspecified), Cc1cc(NC(=O)Cn2nc(C(F)(F)F)c3c2CCCC3)no1, CSCC[C@H](NC(=O)NCc1cccs1)C(=O)O, CC(=O)Nc1cccc(-c2cnc3ccccc3n2)c1, CC(=O)Nc1ccc(S(=O)(=O)Nc2nc3n(n2)C(c2ccccc2)CC(=O)N3)cc1 (stereo unspecified), COc1ccc(C(=O)n2nc(-c3ccc(Cl)cc3)nc2N)cc1OC, Cc1c(O)c(Br)c(C)c(O)c1Br (tested in a mixture with another compound), CC(NC(=O)c1cc(-c2ccccc2)on1)c1ccccc1 (stereo unspecified), O=C(CSc1nnc2scc(-c3ccc(F)cc3)n12)NCc1ccco1, O=C(Nc1cnccn1)c1cccnc1, CCOC(=O)c1cc(C)sc1NC(=O)C1CCC1, Cc1ccccc1N1C(=O)C2ON(c3ccccc3)C(c3ccncc3)C2C1=O (stereo unspecified), COc1ccccc1N=C1SC(C)CN1C(=O)C1CCC1 (stereo unspecified), O=C(CSc1nnc(-c2c[nH]c3ccccc23)n1-c1ccc(F)cc1)NCc1ccco1, COCCCNC(=O)Cn1cc(C(=O)C2CC2)c2ccccc21, CCOC(=O)c1c(C2CC2)csc1NC(=O)CSCc1c(C)noc1C, Cc1ccn2cc(C(=O)NC3CCN(Cc4ccccc4)CC3)nc2c1, COc1ccc(CC(=O)Nc2ccc3c(c2)CCC3)cc1S(=O)(=O)N1CCOCC1, O=C(OCc1nnc(-c2ccccc2)o1)c1ccc2c(c1)C(=O)N(CCc1ccccc1)C2=O, CCOc1ccccc1N(CC(=O)NC1CCCCC1)C(=O)CCCC(=O)Nc1ccccn1, O=C(O)C1CCN(c2ncnc3ccc(-c4ccccc4C(F)(F)F)cc23)CC1, CC(CCO)Nc1nc2c([nH]1)c(=O)n(C)c(=O)n2C (stereo unspecified), CC(=O)NC(C(=O)NCC(N)=O)C(C)C (stereo unspecified) (HELM PEPTIDE1{[ac].[CC(C)C(N[*:1])C(=O)[*:2]].G.[am]}$$$$V2.0), CCOc1ccc(OCC)c(NC(=O)C2CCN(S(=O)(=O)c3c(C)noc3C)CC2)c1, O=C(CN1C(=O)CCS(=O)(=O)c2ccccc21)NCc1ccc(F)cc1, COc1ccccc1CCn1c(=O)c(-c2cn(C)c3ccccc23)nc2cncnc21, CCC(=O)c1ccc(OCC(O)CN2CC(C)OC(C)C2)cc1 (stereo unspecified), COc1ccc(OCc2ccc(-c3nc4ccccc4c(=O)n3N)o2)cc1, c1ccc2sc(SCCSc3nc4ccccc4s3)nc2c1, COc1ccccc1NC(=O)C1=C(C)Nc2ncnn2C1c1ccc(C)o1 (stereo unspecified), COc1ccc(OCC(=O)OCC(=O)Nc2ccc(S(=O)(=O)N3CCCCC3)cc2)cc1, O=C(O)c1cccc(S(=O)(=O)NCCO)c1, CC(C)OCCCNC(=O)CNC(=O)c1cccs1, Cc1noc(C)c1-c1nccc(N2CCOCC2)n1, C=CCn1c(COc2ccccc2C)nnc1SCC(=O)O, COc1ccc2[nH]cc(CCNc3ncnc4ccc(-c5ccccc5CN(C)C)cc34)c2c1, O=C(NCc1ccco1)c1cc(-c2cccnc2)nc2ccc(Cl)cc12, CCCc1cc(=O)n2[nH]c(SCc3ccccc3)nc2n1, Cn1c(SCC(=O)OC2CCCCC2)nnc1-c1ccc(S(=O)(=O)N2CCCC2)cc1, COc1ccc(N2C(=O)CN=C2Nc2cccc(C)c2C)cc1OC, CCOc1ccc(N=C2SC(C(=O)O)CC(=O)N2C)cc1 (stereo unspecified), Cc1ccc(-n2ncc3c(N4CCN(c5ccc(F)cc5)CC4)ncnc32)c(C)c1, O=c1cc(CSc2ccc(Cl)cc2)nc(N2CCOCC2)[nH]1, Cc1ccc2nc(NC3=NCN(CCc4ccccc4)CN3)nc(C)c2c1, COc1ccc2c(=O)cc(-c3ccccc3)oc2c1O, CCN(CC)S(=O)(=O)c1ccc2[nH]cc(C(=O)NCCc3ccccc3)c(=O)c2c1, CCn1c(SCC(=O)NCC2CCCO2)nc2cc(S(=O)(=O)N3CCCCC3)ccc21 (stereo unspecified), CCOc1ccc(CNC(=O)C2CCC(=O)N2C2CCCC2)cc1OC (stereo unspecified), C=CCNc1nnc(C)c2ccccc12, CC1(CCC(=O)OC2CCCCC2)OCCO1, Cc1ccc(CNC(=O)C2CCCN(S(C)(=O)=O)C2)cc1 (stereo unspecified), O=C1c2ccccc2C(=O)N1c1ccccc1S(=O)C(F)(F)F (stereo unspecified), Cc1ccccc1NC(=O)CNc1ccccc1N1CCCCC1, CC(C)NC(=O)CCCn1c(=S)[nH]c2cc3c(cc2c1=O)OCO3, C=C(C)c1cccc(C(C)(C)NC(=O)N2CCN(c3ncccn3)CC2)c1, COc1ccc(N2C(=O)CCC(C(=O)Nc3ccccn3)C2c2ccc(OC)c(OC)c2)cc1 (stereo unspecified), CC12CCC(C(=O)N3CCN(c4ncccn4)CC3)(c3nc4ccccc4nc31)C2(C)C (stereo unspecified), O=C(O)CCC(=O)Nc1ccc(N2CCOCC2)cc1, CCOC(=O)CCC(=O)OCC(=O)NC(C)C1CC2CCC1C2 (stereo unspecified), COC(=O)c1ccc(CSc2nncn2C)cc1, COC(=O)c1ccccc1NC(=O)Cn1nc(C(F)(F)F)c2c1CCC2, Cc1ccc2c(NC(=O)C3CC3)cccc2n1, Cc1ccccc1N1CCN(S(=O)(=O)C[C@@]23CC[C@H](C[C@H]2NC(=O)[C@@H](N)CCS(C)(=O)=O)C3(C)C)CC1, Cc1ccccc1OCCC(=O)Nc1c(C)n(C)n(-c2ccccc2)c1=O, Cn1c(=O)[nH]c(=O)c2c1nc(N1CCCCCC1)n2CC(=O)c1ccccc1, COc1ccc(-n2c(C)cc(C(=O)CSc3nnc(-c4cccs4)o3)c2C)cc1, COc1cccc(Oc2ccc(N)cc2)c1, c1ccc(-c2nnc3n2NC(c2ccc4c(c2)OCO4)S3)cc1 (stereo unspecified), CC1CN(C(=O)CN2C(=O)NC(C)(c3ccccc3)C2=O)CC(C)O1 (stereo unspecified), Cc1nn(Cc2ccccc2)c(Cl)c1C(=O)OC1CCOC1=O (stereo unspecified), CSc1nc(N)c(C#N)c(-c2ccccc2Cl)c1C#N, Cc1ccc(C(c2nnnn2C(C)(C)C)N2CCc3ccccc3C2)cc1 (stereo unspecified), O=C(CSc1nc2cc3c(cc2c(=O)n1CCC1=CCCCC1)OCO3)NCc1ccco1, CC1(C)Cc2cccc(OCC(=O)Nc3nccs3)c2O1, COCCn1c(CN2CCC(Cc3ccccc3)CC2)nc2c1c(=O)n(C)c(=O)n2C, CCSC1=C(C#N)C(=O)n2c1cc1c2CCCC1, COC(=O)c1ccc(Oc2nc(Nc3ccc(F)cc3)nc(N3CCCC3)n2)cc1, c1cc(-n2cnnn2)ccc1NC1=NCCC1, COc1ccc(OC)c(NC(=O)CCN2CCC(C)CC2)c1, O=C(CCCN1C(=O)C2C3C=CC(C3)C2C1=O)N1CCN(c2ccccc2)CC1 (stereo unspecified), Cc1cc(Cl)ccc1N1C(=O)CC(SCCC(=O)O)C1=O (stereo unspecified), O=c1cnc2cnc(Nc3ccccc3)nc2n1Cc1ccc(F)cc1, CN(C(=O)COc1nnc(-c2cccs2)c(-c2cccs2)n1)c1ccccc1, O=S(=O)(O)c1nc2ccccc2n1Cc1ccc(Cl)cc1Cl, CCOC(=O)c1sc(NC(=O)CSc2nnc(-c3ccco3)o2)c(C(=O)OCC)c1C, Cc1cc(C(=O)COC(=O)c2cccs2)c(C)n1-c1c(C)n(C)n(-c2ccccc2)c1=O
